Results filed as inconclusive are left out. Unmarked numbers belong to inactive results. Calls of active or inactive are those of the source. Calls follow the shape of the dose curve; as a rule, active = well fitted cell-killing curve with a large enough effect; inconclusive = small, poorly fitted or top-dose-only effect; inactive = flat fitted curve, though single readings scatter.
Potency is read from the fitted curve at half-maximal effect.

This test is described as follows: Cell Viability - LYMP2-019 (AID 973). Also: nearly all actives have a fitted effect of over 55% in size.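 As to activity change, negative = cytotoxicity: 0% = DMSO alone and full effect = 92 µM tetraoctylammonium bromide.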 The conditions noted are these: LYMP2-019 lymphoblastoid cell line viability; series mostly up to 92.2 µM; activity change, negative = cytotoxicity: at the top concentration. The source says:
NIH Chemical Genomics Center [NCGC]
NIH Molecular Libraries Screening Centers Network [MLSCN]
National Institutes of Environmental Health Sciences [NIEHS]
National Toxicology Program [NTP]
We have developed a 1536-well cell-based assay for quantitative high throughput screening (qHTS) against a number of cell lines to determine in vitro cytotoxicity of small molecules. This particular assay uses a human lymphoblastoid cell line (LYMP2-019) purchased from Coriell Institute for Medical Research.
NCGC Assay Protocol Summary:
The CellTiter-Glo luminescent cell viability assay (Promega) is a homogeneous method to measure the number of viable cells in culture. The end point readout of this assay is based on quantitation of intracellular ATP, an indicator of metabolic activity, using the luciferase reaction. Luciferase catalyzes the oxidation of beetle Luciferin to oxyluciferin and light in the presence of ATP. The luminescent signal is proportional to amount of ATP present.
Using the CellTiter-Glo luminescent cell viability assay, the amount of cellular ATP was measured in the lymphoblastoid cell line with complete culture medium following compound treatment for 24 hours. The assay was performed in opaque white Kalypsys 1536-well plates. In the screen, tetraoctylammonium bromide was used as positive control. Library compounds were measured for their ability to cause acute toxicity in the cell line, as reflected by a decrease in intracellular ATP levels, in a concentration-dependent manner. […] AC50 values were determined from concentration-response data modeled with the standard Hill equation.
qHTS protocol for CellTiter Glo lymphoblastoid cellular assay
[Step] [Parameter] [Value] [Description]
1. Reagent; 5 uL; 2500 lymphoblastoid cells/well
2. Time; 5 hr; 37 C incubation
4. Controls; 23 nL; Tetraoctylammonium bromide 6.4pM to 92 uM
5. Time; 24 hr; 37 C incubation
6. Reagent; 5 uL; CellTiter Glo reagent
7. Time; 30 min; Room Temperature
8. Detection; Luminescence; Viewlux plate reader
Keywords: cell viability, cytotoxicity, lymphoblastoid cell line, luminescence, NTPHTS, NTPHTS_NCGC, NIEHS, DSSTox, MLSMR, MLSCN, NIH Roadmap, qHTS, NCGC
As to `Oc1ccccc1O`, the “activity change, negative = cytotoxicity” value is -26.4%.

`CN1CCC[C@H]1c1cccnc1`: the “activity change, negative = cytotoxicity” value was -4.38%.

As for `NCCO`, the “activity change, negative = cytotoxicity” value was -15.9%.

With `O=C(O)/C=C\C(=O)O`, the “activity change, negative = cytotoxicity” value is -6.3%.

`CN(C)c1ccc(C(=C2C=CC(=[N+](C)C)C=C2)c2ccccc2)cc1`: the Potency was 0.501 µM (active).

Consider `CC1(C)S[C@@H]2[C@H](NC(=O)[C@H](N)c3ccccc3)C(=O)N2[C@H]1C(=O)O`, for which the “activity change, negative = cytotoxicity” value is -4.88%.

Turning to `C#C[C@]1(O)CC[C@H]2[C@@H]3CCc4cc(O)ccc4[C@H]3CC[C@@]21C`, the “activity change, negative = cytotoxicity” value is -15.2%.

Regarding `Nc1ccc([N+](=O)[O-])cc1O`, the “activity change, negative = cytotoxicity” value is -8.49%.

In the case of `O=c1cc(-c2ccccc2)oc2ccccc12`, the “activity change, negative = cytotoxicity” value is -13.8%.

Regarding `COc1cc(/C=C/C(=O)CC(=O)/C=C/c2ccc(O)c(OC)c2)ccc1O`, the Potency was 39.8 µM (active).

Take `CCCOC(=O)c1ccc(O)cc1`: the Potency entry is “inactive”.

Turning to `c1ccc2sc(SSc3nc4ccccc4s3)nc2c1`, the “activity change, negative = cytotoxicity” value was -5.56%.

Take `O=C(O)c1cc(O)c(O)c(O)c1`: the “activity change, negative = cytotoxicity” value is -21%.

Take `CN(C)c1ccc(N=NS(=O)(=O)O)cc1`: the “activity change, negative = cytotoxicity” value is -19%.

For `Nc1nc2ccc([N+](=O)[O-])cc2s1`, the “activity change, negative = cytotoxicity” value is -15.9%.

In the case of `S=c1[nH]c2ccccc2s1`, the “activity change, negative = cytotoxicity” value was -6.79%.

With `CCCCCCCCCCCCCCCCCC(=O)O`, the “activity change, negative = cytotoxicity” value was -2.16%.

For the compound `COc1cc(CNC(=O)CCCC/C=C/C(C)C)ccc1O`, the “activity change, negative = cytotoxicity” value was -16.8%.

`Nc1ccc(O)c(C(=O)O)c1`: the “activity change, negative = cytotoxicity” value is 4.34%.

On to `CC(C)NCC(O)COc1cccc2ccccc12` (stereo unspecified), for which the “activity change, negative = cytotoxicity” value was -32.4%.

On to `CN(C)CCC(c1ccc(Cl)cc1)c1ccccn1` (stereo unspecified), for which the “activity change, negative = cytotoxicity” value is -20.1%.

For the origin of these results see PubChem BioAssay (NCATS).
